{"source": "the supplement of paper PMC11417369", "note": "± gives the standard deviation of the averaged measurements. The full ranking holds about 25,000 sequences; the median of “ln(normalized median fluorescence intensity)” is about 7.9, and the highest 2% start at about 11. What follows is part of a selection rich in the highest values, with near analogues and random picks from the rest."}
{"test_system": "PfAP2-I AP2 domain 3 (GST-tagged)", "test": "gcPBM binding intensity (ln(normalized median fluorescence intensity)); higher = stronger DNA binding", "outline": "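For binding intensity, the highest Masliner-normalised natural-log median intensity across replicate spots of either probe orientation was taken. Protein bound to the array was stained with Alexa488 anti-GST antibody and scanned at 488 nm. The protein, GST-tagged P. falciparum DNA-binding domains from E. coli at about 25 μg on average, had been applied for 1 h to an Agilent 4 × 180k array of primer-extended double-stranded 36-bp intergenic genomic probes and negative controls.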"}
{"sequence": "TATATATGTATGTATGTACACACAAAAAATGGAATA [CACACA_site9235]", "gcPBM binding intensity (ln)": "8.05 ± 0.45"}
{"sequence": "TTTATCATGAACAGAAGTACATTTATATCAATGTCT [XGTACX_site6470]", "gcPBM binding intensity (ln)": "7.5 ± 0.47"}
{"sequence": "ATAAAAAAAAATATTTGTACACATATTTATATATTA [XGTACX_site8147]", "gcPBM binding intensity (ln)": "7.63 ± 0.36"}
{"sequence": "TATAAATTTATACCAGTGCATTTTGAAATATATATA", "gcPBM binding intensity (ln)": "9.47 ± 0.057"}
{"sequence": "TTCTGACCAATGCTATAAAATAATACAAAAGAAAAA [GTGCAC_negctrl_site3]", "gcPBM binding intensity (ln)": "7.83 ± 0.35"}
{"sequence": "AACGGGTAATGCACAAAAAAAAAAAAATAAAATAAA [TGCATGCA_negctrl_site474]", "gcPBM binding intensity (ln)": "11.4 ± 1"}
{"sequence": "ACATTGCACCCGTGCACACATAGAAAAATAATTCTT [CACACA_site409]", "gcPBM binding intensity (ln)": 11.1}
{"sequence": "TTTTTAATCAGAAATATTTATTAAAGAATTTTATAG [GTGCAC_negctrl_site725]", "gcPBM binding intensity (ln)": "7.32 ± 0.34"}
{"sequence": "TTCATTAAAGTTATTACACACAGTTCTTCAACCAAA [CACACA_site7613]", "gcPBM binding intensity (ln)": "7.88 ± 0.46"}
{"sequence": "TTTCATTTAGCTTTTACACACTATATATCATTGATT [CACACA_site6158]", "gcPBM binding intensity (ln)": "7.89 ± 0.68"}
{"sequence": "ATTTCCCCAACGTGGGTGCATATATTTATGTGTGAA [GTGCAC_site9439]", "gcPBM binding intensity (ln)": "10.9 ± 0.82"}
{"sequence": "ATACTAACATTTTTTTGTACATATAACTATAAAATA [XGTACX_site1033]", "gcPBM binding intensity (ln)": "8.09 ± 0.47"}
{"sequence": "TTATAATACCTACAAAGTACAAACTTAAATATGAAC [XGTACX_site5684]", "gcPBM binding intensity (ln)": "7.68 ± 0.39"}
{"sequence": "CTAGGTATGCTTTAAACATGCAAAAATACAAATTAC [TGCATGCA_site239]", "gcPBM binding intensity (ln)": "7.97 ± 0.76"}
{"sequence": "AGGAGGATGCATATGGCACACATTATGAAACTGTCG [CACACA_site299]", "gcPBM binding intensity (ln)": "9.11 ± 1"}
{"sequence": "TTAAAATAAAGAAAATGTACATAAATAAAAATAAAG [XGTACX_site2280]", "gcPBM binding intensity (ln)": "8.35 ± 0.45"}
{"sequence": "GTATTATTATTTTATGCATGTACATTGAATTATATT [TGCATGCA_site34]", "gcPBM binding intensity (ln)": "8.26 ± 0.44"}
{"sequence": "ACGTACTGCCCTAAAGTGCATATATAATATAAACGA [GTGCAC_site9911]", "gcPBM binding intensity (ln)": "10.1 ± 0.34"}
{"sequence": "TTTGTTCATATTATTGTGCACTTAAACGTAACAAAA [GTGCAC_site9505]", "gcPBM binding intensity (ln)": "11.3 ± 0.39"}
{"sequence": "AAACAAAAAATATATACACACTAAACATAAAAAAAA [CACACA_site4185]", "gcPBM binding intensity (ln)": "7.81 ± 0.65"}
{"sequence": "TATAAATATACAAAGGTGCATAAAAAGTTATGTTTT [GTGCAC_site9832]", "gcPBM binding intensity (ln)": "11.2 ± 0.26"}
{"sequence": "TTTTTTATTTTGTGCACACACATAAAAATATAAATA [CACACA_site6497]", "gcPBM binding intensity (ln)": "11.01 ± 0.042"}
{"sequence": "TATATATATATATGTGCACACATAAAGATATTATTT [CACACA_site3734]", "gcPBM binding intensity (ln)": "10.18 ± 0.021"}
{"sequence": "TTATTAAATTTTTTTTGTACTTATATATATATATAT [XGTACX_site2443]", "gcPBM binding intensity (ln)": "9.23 ± 0.18"}
{"sequence": "TATATTCAAAATGGTACACACAATATTTAATTGTGC [CACACA_site2631]", "gcPBM binding intensity (ln)": "7.68 ± 0.34"}
{"sequence": "TTTTAAGGTGTGAAGGTGCAAAAAGGTAAATAGGAA", "gcPBM binding intensity (ln)": "11.2 ± 0.56"}
{"sequence": "AGTTTCTATTTAGTGTGTACTTAAGAAAAATATCTC [XGTACX_site82]", "gcPBM binding intensity (ln)": "7.88 ± 0.4"}
{"sequence": "TTAAAAGAATATAATGCACACATTATTTTATTTTAT [CACACA_site3772]", "gcPBM binding intensity (ln)": "10.9 ± 0.73"}
{"sequence": "AATTAGCTATTTAAAAATATATAAAATTTATATATA [CACACA_negctrl_site390]", "gcPBM binding intensity (ln)": "7.47 ± 0.2"}
{"sequence": "AAAAAATTAACGAGTGCACACATATTTAGATAAAAT [CACACA_site8958]", "gcPBM binding intensity (ln)": "9.86 ± 0.18"}
{"sequence": "ATGCTTATTATTTATTGTACTGAATAAATATATCTG [XGTACX_site4483]", "gcPBM binding intensity (ln)": "7.79 ± 0.46"}
{"sequence": "TAAAATAATATTTATGTGCACATATAATTATTAATT", "gcPBM binding intensity (ln)": "10.395 ± 0.007"}
{"sequence": "TGTGCATAATTTTGTGCACACCACGCTAATAATTTT [CACACA_site2915]", "gcPBM binding intensity (ln)": "11.4 ± 0.48"}
